Screens deposited in PubChem BioAssay by National Center for Advancing Translational Sciences (NCATS).
Sfp PPTase inh: Sfp phosphopantetheinyl transferase inhibition; Q9F4F7; Biochemical Sfp PPTase activity, qHTS; Potency, µM, hits mostly inhibitors; 310,000 tested, 3.5% active;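 also: the enzyme is Sfp with the accession as filed and its product quenches rhodamine fluorescence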
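Reaction rates are the 30-min fluorescence difference (ex 525, em 598 nm) in wells containing 15 nM Sfp, 5 uM rhodamine-CoA and 12.5 uM BHQ-2-YbbR at pH 7.6 with 10 mM MgCl2.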
PINK1 expr mod: PINK1 expression modulation; PINK1 immunofluorescence, high-content cytometry, 24 h; Potency, µM (series often up to 76.6 µM), hits mostly activators; 410,000 tested, 0.2% active; active = well fitted activation curve with a large enough effect; inconclusive = small, poorly fitted or top-dose-only effect; cell line not stated here; also: nearly all actives have a fitted effect of over 65% in size
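Stable cell line treated 24 h with compounds at 5 concentrations (CCCP controls), then fixed and immunostained for PINK1 plus nuclear and cell stains; PINK1 immunofluorescence quantified by laser-scanning microplate cytometry.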
ClpP mod: qHTS Assay for Activators of ClpP; ATP-dependent Clp protease proteolytic subunit (Bacillus subtilis (strain 168)), P80244; purified B. subtilis ClpP, FRET peptide cleavage, 20 min; Potency, µM (top dose mostly 57.5 µM); 340,000 tested, 1.9% active; AID 651965, 2013; active = well fitted falling curve with a large enough effect; inconclusive = small, poorly fitted or top-dose-only effect; inactive = no such curve, though single readings can be large or run the other way; also: the source files actives as falling curves though it sought activators and does not explain the sign; nearly all actives have a fitted effect of over 65% in size
Target sequence (P80244 whole entry, looked up): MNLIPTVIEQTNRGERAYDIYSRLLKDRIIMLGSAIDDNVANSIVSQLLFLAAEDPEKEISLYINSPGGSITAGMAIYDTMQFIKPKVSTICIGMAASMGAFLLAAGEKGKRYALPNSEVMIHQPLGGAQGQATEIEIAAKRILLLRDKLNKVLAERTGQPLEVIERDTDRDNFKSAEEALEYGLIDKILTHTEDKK
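ClpP 10 microg/mL final, pH 8 Tris/KCl buffer with BSA, glycerol, Tween-20; compound pinned in; FRET-FV substrate; RT 20 min; Ex320/Em430; ΔFRET vs ADEP 5.8 microM, DMSO, no enzyme.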
RORgamma inh: ROR gamma (mouse) transcription inhibition; P51450; Potency, µM (doses to about 53.6 µM), hits mostly inhibitors; Drosophila S2 Gal4-RORgamma UAS-luciferase reporter, 20 h; 310,000 tested, 5.4% active; also: nearly all actives have a fitted effect of over 60% in size
Target sequence (P51450 whole entry, looked up, the tested form may be a part): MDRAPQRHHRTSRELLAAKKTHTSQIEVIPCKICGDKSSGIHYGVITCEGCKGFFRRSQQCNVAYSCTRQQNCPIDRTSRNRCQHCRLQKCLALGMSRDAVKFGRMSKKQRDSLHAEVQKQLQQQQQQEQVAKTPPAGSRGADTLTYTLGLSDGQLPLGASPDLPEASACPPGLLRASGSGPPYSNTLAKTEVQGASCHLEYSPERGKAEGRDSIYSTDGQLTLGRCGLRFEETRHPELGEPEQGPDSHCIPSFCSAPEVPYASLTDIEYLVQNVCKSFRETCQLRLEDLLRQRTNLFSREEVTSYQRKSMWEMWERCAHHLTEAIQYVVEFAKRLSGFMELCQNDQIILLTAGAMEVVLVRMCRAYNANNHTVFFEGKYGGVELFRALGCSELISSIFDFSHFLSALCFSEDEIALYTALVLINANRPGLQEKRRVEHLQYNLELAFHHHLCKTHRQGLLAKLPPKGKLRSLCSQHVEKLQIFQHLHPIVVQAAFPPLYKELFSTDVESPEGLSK
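Compounds are pin-transferred onto Drosophila Schneider cells expressing a copper-inducible Gal4–ROR gamma transactivation domain fusion. After 1 hr, copper sulfate is added to 700 uM final; luciferase is read 20 hr later.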
Epigenetic derep: regulators of epigenetic silencing causing reporter derepression in mouse cells. murine LDR cells, GFP reporter derepression, 30 h. Potency, µM (titrated, usually from 53.9 µM), most hits filed as activators. 280,000 tested, 0.2% active. AID 1865; also: nearly all actives have a fitted effect of over 60% in size
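GFP-positive cell count by laser-scanning cytometry (objects 20–120 um) after 30 h, 37 C compound exposure of murine LDR cells; reporter is CMV-GFP integrated at a silenced locus, inducible by HDAC or DNMT inhibitors.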
VP16 counter: inhibits Gal4-VP16 luciferase reporter, ROR gamma counter-screen. Drosophila S2 Gal4-VP16 UAS-luciferase, luminescence, 20 h. Potency, µM (titrated, usually from 53.6 µM), usual class: inhibitors. 310,000 tested, 3.5% active;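 also: Gal4-VP16 expression switched on by copper sulfate through the metallothionein promoter; nearly all actives have a fitted effect of over 50% in size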
Of the large screens only hits and unclear results are named; the others gave an inactive call. This is a sample that favours compounds with a hit; in the whole collection about 8.1% have one here. Unless noted, calls follow the shape of the dose curve; as a rule, active = well fitted curve in the direction sought with a large enough effect; inconclusive = small, poorly fitted or top-dose-only effect, or another doubt; inactive = no such curve, though single readings can be large; an effect the other way counts as inactive or inconclusive.

O=C(Nc1ccccn1)c1ccc2c(c1)OCCO2	RORgamma inh 10µM (no result: ClpP mod)
CC(C)OCCCNC(=O)Cn1c(-c2cccs2)cc2cc(F)ccc21	none (no result: Sfp PPTase inh, RORgamma inh, VP16 counter)
S=c1[nH]nc(C2CC2)n1Cc1ccco1	none
O=C(Nc1nc(-c2ccccn2)cs1)c1ccccc1-n1cnnn1	Sfp PPTase inh 15.8µM, RORgamma inh 5.01µM
COc1ccc(NC(=O)CSc2nc(C)c3c(c2C#N)CCCC3)cc1	none
C(=C\c1ccccc1)/CSc1nnc(-c2ccccc2)n1Cc1ccco1	VP16 counter inconclusive
Cc1cccc(NC(=S)NCC2CCCO2)c1 (stereo not drawn)	RORgamma inh inconclusive, VP16 counter inconclusive
CCN(CC)c1ccc(NC(=O)Cn2nc(C)n3cccc3c2=O)c(C)c1	none (no result: Sfp PPTase inh, RORgamma inh, VP16 counter)
COc1cc(C(=O)Nc2ccc3c(c2)C(=O)N(CCC(=O)O)C3=O)cc(OC)c1OC	none
COCCn1c(=S)[nH]c2cc(C(=O)N3CCN(Cc4ccc5c(c4)OCO5)CC3)ccc2c1=O	none
CC(C)Oc1ccc(Cn2c(-c3ccco3)n[nH]c2=S)cc1	Sfp PPTase inh inconclusive, ClpP mod 28µM, RORgamma inh 2.8µM, Epigenetic derep inconclusive, VP16 counter 4.5µM
O=C(O)c1cc2ccccc2cn1	none (no result: Sfp PPTase inh, ClpP mod, RORgamma inh, Epigenetic derep, VP16 counter)
COCCn1c(=O)[nH]c2cc(C(=O)Nc3cc(OC)c(OC)c(OC)c3)ccc2c1=O	none (no result: ClpP mod, Epigenetic derep)
COc1ccc(CCCc2nnc(SCC(=O)Nc3cccc(F)c3C)o2)cc1	none (no result: Sfp PPTase inh, RORgamma inh, VP16 counter)
CCc1nc(Nc2ccccc2)c2nnn(Cc3ccccc3)c2n1	Sfp PPTase inh 35µM, ClpP mod inconclusive (no result: RORgamma inh, Epigenetic derep, VP16 counter)
Cc1csc[n+]1CC(=O)c1ccc(I)cc1	none (no result: Sfp PPTase inh, PINK1 expr mod, RORgamma inh, Epigenetic derep, VP16 counter)
CCc1cc(-c2n[nH]c(=S)n2Cc2ccccc2)cs1	ClpP mod inconclusive, RORgamma inh 3.16µM, VP16 counter 6.31µM
CCN(CC)c1ccc(NC(=S)NCC2CCCO2)cc1 (stereo not drawn)	RORgamma inh 14µM, VP16 counter 13µM (no result: ClpP mod)
CCN1CCN(/C=N/c2nc3c(s2)CCCC3)CC1	RORgamma inh 8.91µM, VP16 counter 7.08µM
CN(C)C(=O)CSc1cccc2cccnc12	ClpP mod 20µM, RORgamma inh 10µM, VP16 counter inconclusive
CCN1CCN(c2nnc(-n3cccc3C(=O)Nc3cccc(OC)c3)s2)CC1	none (no result: Sfp PPTase inh, RORgamma inh, VP16 counter)
Cc1ccc(CN(Cc2cc3cc4c(cc3[nH]c2=O)OCCO4)Cc2nnnn2Cc2ccco2)cc1	Sfp PPTase inh 10µM, ClpP mod 32µM
CC(c1n[nH]c(=S)n1Cc1ccccc1)N(C)C (stereo not drawn)	Sfp PPTase inh 89µM, RORgamma inh 1.8µM, VP16 counter inconclusive
S=C(Nc1cccc(Cl)c1)NC1CC2CCCC(C1)N2C1CCCC1 (stereo not drawn)	none
O=C(NN=C1CCCCCCC1)c1ccccn1	none
CCOC(=O)C(CCc1ccccn1)c1ccccc1 (stereo not drawn)	ClpP mod 7.94µM (no result: Sfp PPTase inh, RORgamma inh, Epigenetic derep, VP16 counter)
CCOC(=O)C1=C(C)NC(=O)NC1c1ccc(OCC(=O)Nc2ccccc2)c(OC)c1 (stereo not drawn)	none
c1ccc(C(c2ccccc2)N2CCN(C(c3ccccn3)c3nnnn3C3CCCC3)CC2)cc1 (stereo not drawn)	ClpP mod 22µM
COc1ccc(N2CC(C(=O)Nc3nnc(SCC(=O)N4CCOCC4)s3)CC2=O)cc1 (stereo not drawn)	Sfp PPTase inh 50.1µM (no result: Epigenetic derep)
CCOc1ccc(CC(=O)NC2CC(=O)N(c3ccc4c(c3)OCCO4)C2)cc1 (stereo not drawn)	none (no result: Sfp PPTase inh, RORgamma inh, VP16 counter)
C[C@H](NC(=O)c1[nH]cnc1C(=O)N[C@H](C)c1ccccc1)c1ccccc1	none (no result: Sfp PPTase inh, RORgamma inh, Epigenetic derep, VP16 counter)
COc1cccc(C2=CC(c3ccccc3)n3nnnc3N2)c1 (stereo not drawn)	Sfp PPTase inh 45µM, RORgamma inh inconclusive, VP16 counter 35µM
CCS(=O)(=O)c1nc(S(=O)(=O)c2ccc(C)cc2)c(NCCCOC)s1	none (no result: Sfp PPTase inh, RORgamma inh, VP16 counter)
CCSc1nc2c(c(=O)[nH]c(=O)n2C)n1CC(O)COc1ccc(Cl)cc1 (stereo not drawn)	none (no result: Sfp PPTase inh, RORgamma inh, VP16 counter)
CC(NC(=O)COc1ccc(Br)cc1)C(=O)O (stereo not drawn)	none
Cc1ccc(C(=O)NC(=S)Nc2cc(C(F)(F)F)ccc2Cl)cc1	Sfp PPTase inh inconclusive, RORgamma inh 10µM
Cc1ccc(CN2CCOCCS2(=O)=O)cc1	none (no result: Sfp PPTase inh, PINK1 expr mod, RORgamma inh, Epigenetic derep, VP16 counter)
Cc1onc(-c2ccccc2)c1C(=O)Nc1sc2c(c1C#N)CCC(C)C2 (stereo not drawn)	ClpP mod inconclusive
Cc1ccccc1OCC(=O)N/N=C/c1cccn1C	RORgamma inh 8.9µM
CCc1ccccc1NC(=O)CSC1=Nc2ccccc2C2=NC(Cc3ccccc3)C(=O)N12 (stereo not drawn)	none (no result: Sfp PPTase inh, RORgamma inh, VP16 counter)
CCOC(=O)c1cc(-c2ccccc2)n(-c2cccc(C(=O)N(C)c3ccc(C)cc3)c2)c1C	none (no result: Sfp PPTase inh, RORgamma inh, VP16 counter)
CCc1cc(-c2n[nH]c(=S)n2-c2ccccc2C)cs1	ClpP mod inconclusive, RORgamma inh 3.98µM, VP16 counter 5.62µM
COc1ccccc1N1CCN(c2nc(CNC(=O)c3ccc4c(c3)OCO4)nc3ccccc23)CC1	none (no result: Sfp PPTase inh, ClpP mod, RORgamma inh, Epigenetic derep, VP16 counter)
CC(/C=C/c1ccccc1)=N/NC(=O)CNC(=O)c1ccc2c(c1)OCO2	none
CC(C)Oc1ccc(-c2cc(C(=O)NCCN3CCOCC3)c3ccccc3n2)cc1	Sfp PPTase inh 79µM, ClpP mod inconclusive, RORgamma inh inconclusive, VP16 counter inconclusive
